# Screening results deposited in PubChem BioAssay by National Center for Advancing Translational Sciences (NCATS).
# This is a sample that favours compounds with a hit; in the whole collection about 19% have one here.
# TDP1 cell CPT: DT40-hTDP1 cell growth loss with CPT. chicken DT40 Tdp1-/-;hTDP1 cells + 20 nM CPT, ATP luminescence, 48 h. Potency, µM (series often up to 46.2 µM), actives largely listed as inhibitors. 12% of 420,000 active. AID 686979; further: nearly all actives have a fitted effect of over 55% in size
#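 Cell growth measured by CellTiter-Glo luminescence after a minimum 48 h, 37 C compound exposure with 20 nM CPT in Tdp1-knockout DT40 cells stably expressing hTDP1, seeded 400/well; qHTS titration format.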
# DT40 TDP1 no CPT: qHTS for Inhibitors of human tyrosyl-DNA phosphodiesterase 1 (TDP1): qHTS in cells in absence of CPT; DT40 Tdp1-/- hTDP1 cells, no CPT, ATP luminescence, 48 h; AID 686978, 2013; 15% of 420,000 active; Potency, µM (doses to about 46.2 µM), most hits filed as inhibitors; further: nearly all actives have a fitted effect of over 55% in size
#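 Chicken DT40 Tdp1-/- cells complemented with human TDP1, screened without camptothecin (DMSO vehicle only), 400 cells/well. Compounds pin-transferred, cells incubated at 37 °C for at least 48 hr. Growth read as ATP-dependent luminescence (CellTiter-Glo, 30 min at RT).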
# IL1B secr inh: inhibitors of inflammasome signaling (IL-1 beta secretion); THP-1 LPS/ATP IL-1B secretion, AlphaLISA, 16 h; stronger effect = lower value; 4.7% of 360,000 active; activity change, % at 57.5 µM; in the data active means activity change below about -50%; inconclusive means mostly about -30% to -49%
#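 Secreted IL-1B measured by AlphaLISA bead assay after 16 h compound exposure of THP-1 cells; compounds (final up to 57.5 uM) added 1 h before LPS (250 ng/mL) and ATP (1.25 mM) stimulation; lower signal means less secretion.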
# ASM inhibitor: blocks human secretory acid sphingomyelinase. P17405. placental ASM, HMU-PC fluorogenic substrate, 60 min. Potency, µM (doses to about 57.5 µM), actives largely listed as inhibitors. 0.006% of 340,000 active
# Target sequence (P17405 47-631 limits assumed): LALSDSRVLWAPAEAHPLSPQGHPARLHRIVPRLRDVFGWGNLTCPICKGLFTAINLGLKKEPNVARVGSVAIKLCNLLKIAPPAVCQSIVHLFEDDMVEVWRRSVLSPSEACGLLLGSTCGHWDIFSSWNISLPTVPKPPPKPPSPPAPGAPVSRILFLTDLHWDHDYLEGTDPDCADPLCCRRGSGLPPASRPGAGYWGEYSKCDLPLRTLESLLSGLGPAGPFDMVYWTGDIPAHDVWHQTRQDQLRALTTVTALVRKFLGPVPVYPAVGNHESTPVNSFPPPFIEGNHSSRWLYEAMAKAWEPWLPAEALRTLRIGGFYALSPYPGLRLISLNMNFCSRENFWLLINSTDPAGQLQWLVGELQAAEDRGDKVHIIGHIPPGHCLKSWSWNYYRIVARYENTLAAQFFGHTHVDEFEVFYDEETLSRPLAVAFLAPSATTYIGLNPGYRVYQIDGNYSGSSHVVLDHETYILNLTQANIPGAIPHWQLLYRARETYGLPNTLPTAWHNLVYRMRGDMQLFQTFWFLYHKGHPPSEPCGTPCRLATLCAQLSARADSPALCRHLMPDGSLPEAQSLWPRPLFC
#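 Fluorogenic HMU-PC substrate (9 uM final) is turned over by placental ASM in 60 min at 37 C after a 10 min compound preincubation. Reaction ended by alkaline stop (pH 10), with fluorescence read at 386/447 nm.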
# TGFb SMAD3 inh: TGF-b pathway inhibition | HepG2 CAGA-GFP TGF-b/SMAD3 reporter, GFP fluorescence, 18 h; TGF-beta stimulated, 500 pg/mL final | 1.2% of 410,000 active | AID 588855 | Potency, µM (titrated, usually from 46.1 µM), hits mostly inhibitors; further: nearly all actives have a fitted effect of over 65% in size
#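 Per well, imaged GFP fluorescence of HEPG2 CAGA-GFP cells gives the signal; cells get compound, then TGF-beta (500 pg/mL final), 18 h at 37 degrees C; %Activity versus -TGF-beta and +DMSO controls.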
# HepG2 tox: counter-screen for TGF-b inhibitors: cytotoxicity in HepG2 cells. HepG2 CAGA-GFP viability, ATP luminescence, 18 h. Potency, µM (highest dose often 46.1 µM), actives largely listed as cytotoxic. 0.76% of 410,000 active
#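 CellTiter-Glo luminescence gave cytotoxicity after 18 hours at 37 degrees C. The cells were HepG2 CAGA-GFP in 1% FBS DMEM, stimulated with 500 pg/mL TGF-beta after compound addition. %Activity was normalised to no-cell wells (complete cell-killing) and DMSO (no toxicity), and curves were fitted and classified.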
# Numbers stand for hits; – = inactive; ? = inconclusive; · = no result given. Unless noted, the call rests on the fitted dose curve; in most records, active means well fitted curve in the direction sought with a large enough effect; inconclusive means small, poorly fitted or top-dose-only effect, or another doubt; inactive means no such curve, though single readings can be large; an effect the other way counts as inactive or inconclusive.
SMILES,TDP1 cell CPT,DT40 TDP1 no CPT,IL1B secr inh,ASM inhibitor,TGFb SMAD3 inh,HepG2 tox
C(=NNC1=NCCN1)c1ccnc2ccccc12,–,?,-103.3,·,–,–
Nc1c(N(CCO)C(=O)C2CCCC2)c(=O)[nH]c(=O)n1Cc1ccccc1,–,–,–,–,–,–
CC1C(=O)N(Cc2cn(Cc3ccco3)nn2)CCS(=O)(=O)N1Cc1ccc(-c2ccc(F)nc2)cc1 (configuration not stated),–,?,–,·,–,–
Cn1c(N)c(S(=O)(=O)N2CCN(c3cccc(Cl)c3)CC2)c(=O)n(C)c1=O,–,–,–,–,–,–
CN(C[C@H](Cc1ccccc1)N(C[C@H](CC1CCCCC1)N(CCc1ccccc1)N=O)N=O)N=O,26µM,?,–,–,?,–
O=C(CCC(=O)N1CC2CCCN2c2ccccc21)NCc1ccccc1 (configuration not stated),?,?,·,·,–,–
N#CC1=C(N)Oc2n[nH]c(-c3cccs3)c2C1c1cccs1 (configuration not stated),?,–,-91,–,?,–
Cc1ccc(NC(=S)NCC2CCN(C(C)c3ccccc3)C2)cc1C (configuration not stated),23µM,16µM,–,–,?,–
O=C(CCN=C1NS(=O)(=O)c2ccccc21)OCc1ccccc1,–,–,–,–,–,–
S=C(NCC1CCCO1)N1CCN(c2nc(-c3ccc(Cl)cc3)cs2)CC1 (configuration not stated),16µM,15µM,-68,–,?,–
O=C(Nc1ccncc1)c1cc(C2CCCCN2C(=O)CCc2ccccc2)on1 (configuration not stated),?,?,–,·,–,–
CCCC(=O)C1=C(O)C(C(=O)OC)C(C)(C)CC1=Nc1ccc(OC)cc1 (configuration not stated),?,21µM,–,–,–,–
COc1ccc(-c2coc3cc4oc(=O)c5ccccc5c4cc23)cc1F,0.82µM,0.651µM,–,–,?,–
CCNC(=O)c1c(NC(=O)c2cc(-c3cc(C)cc(C)c3O)n[nH]2)sc2c1CCCC2,?,5.8µM,–,–,–,–
O=[N+]([O-])c1ccc(O/N=[N+](\[O-])N2CCCCC2)c([N+](=O)[O-])c1,·,·,·,·,–,–
Cc1csc2nc(O)c(C(=O)NC3CCCCC3)c(=O)n12,?,?,–,·,?,–
COC(=O)C(Cc1c[nH]c2ccccc12)NC(=O)c1ccc2nc[nH]c2c1 (configuration not stated),–,–,-68,–,–,–
CCOC(=O)C1=C(N)OC2=C(C(=O)CCC2)C1c1ccc2c(c1)OCO2 (configuration not stated),–,–,–,–,–,–
CC1(C)CC(NC(=O)c2ccccc2)CC(C)(C)N1,–,–,–,–,–,–
O=C(CS(=O)(=O)c1ccc(Cl)cc1)Nc1nnc(-c2cccs2)o1,–,–,–,–,–,–
Cc1ccc(NC(=O)CSc2ccccc2)cc1S(=O)(=O)N1CCOCC1,?,?,–,·,–,–
CC(C)C[C@H](NC(=O)c1nc[nH]c1C(=O)NCCCCCNC(=O)OC(C)(C)C)C(=O)OCc1ccccc1,?,?,–,–,?,–
CN1CCN(CCCNC(=O)c2ccc3c(c2)N(Cc2ccc(F)cc2)CCS3)CC1,16.4µM,?,–,–,?,–
CCCCNC(=O)C[C@@H]1C[C@@]2(C(=O)OC)CC(C)(C)CC=C2N(Cc2cccc3ccccc23)C1=O,?,?,–,·,·,·
Cc1ccc(-c2cc(C(=O)N3CCN(c4ncccn4)CC3)c3cc(Br)ccc3n2)o1,4.11µM,8.2µM,–,–,–,–
SMILES,TDP1 cell CPT,DT40 TDP1 no CPT,IL1B secr inh,ASM inhibitor,TGFb SMAD3 inh,HepG2 tox
O=C(N/N=C\c1ccc([N+](=O)[O-])o1)C1COc2ccccc2O1 (configuration not stated),7.31µM,6.51µM,–,–,15.8µM,–
Cc1ccc(SCc2c(C(=O)N/N=C/c3cccs3)nnn2-c2nonc2N)cc1,–,?,–,·,–,–
COc1cc(OC)cc(C(=O)Nc2ccc(C(=O)c3ccncc3)cc2)c1,?,?,–,–,–,–
COc1ccc(CN2CCN(C(=O)c3cccs3)CC2)cc1,–,–,-87,–,–,–
CCOC(=O)c1ccccc1NC(=O)c1c(-c2ccccc2)noc1C,9.2µM,4.61µM,·,·,–,–
COc1ccc(/C=N/Nc2nc(Nc3ccccc3)nc(N3CCCC3)n2)cc1[N+](=O)[O-],?,16µM,-88,–,–,–
COc1ccc2nc(NCc3ccc(OC)c(OC)c3OC)sc2c1,?,?,–,–,?,–
COc1ccc(C(CNC(=O)C2CC(=O)N(Cc3ccccc3)C2)N2CCCC2)cc1 (configuration not stated),–,–,–,–,–,–
O=S(=O)(c1ccc(F)cc1)N1CCN(c2nc(-c3ccccc3)nc3cc(Cl)ccc23)CC1,·,·,·,·,–,–
COc1ccc(C(=O)c2cn(CC(=O)Nc3ccc4c(c3)OCCO4)c3ccc(OC)cc3c2=O)cc1,21µM,?,·,·,–,–
O=Cc1cc2ccccc2nc1SCc1ccc(Cl)cc1,1µM,1µM,–,–,–,–
C=CCC(C#Cc1ccc(C)cc1)N(CC)CC (configuration not stated),–,–,–,–,–,–
COc1cccc(NC(=O)N2CCc3nc(Nc4cc(Cl)cc(Cl)c4)ncc3C2)c1,?,23.1µM,-53.7,·,?,–
CCOC(=O)N1CCC(NC(=O)c2cnn(-c3cccc(Cl)c3C)c2C2CCN(C(=O)OC(C)(C)C)CC2)CC1,–,–,·,·,–,–
CN(C)C(CNC(=O)c1cc(-c2ccco2)nc2ccccc12)c1ccccc1 (configuration not stated),–,–,–,–,–,–
COC(=O)Cc1c(C)c2ccc(OCC(=O)N3CCC(C)CC3)c(C)c2oc1=O,13µM,15µM,–,–,–,–
O=C(N[C@H]1CCCCNC1=O)c1cc(COc2ccc(F)cc2F)on1,–,–,–,–,–,–
O=C(Nc1ccc(O)cc1)c1cc2ccccc2c(=O)s1,?,16.4µM,–,–,–,–
Cc1ccc(OCC(=O)Nc2ccc3nc(SCc4ccccc4)sc3c2)cc1,–,?,·,·,–,–
Cc1cc(Cl)c(S(=O)(=O)Nc2ccc3c(c2)OCCO3)cc1OCC(=O)NC1CCCCC1,?,?,-52.9,–,–,–
Cc1onc(-c2ccccc2Cl)c1C(=O)NC(=S)Nc1ccccc1C(N)=O,25.9µM,?,–,–,–,–
C=CCN1[C@@H](Cc2ccccc2)COc2cc(N3CCSCC3)ccc2S1(=O)=O,?,?,–,·,·,·
O=c1[nH]c(C2CCN(S(=O)(=O)c3ccccc3)CC2)nc2c1nnn2Cc1ccccc1,21µM,?,–,–,–,–
CC(=O)Nc1ccc(C(=O)N/N=C/c2cc(Br)cc(Br)c2O)cc1,12µM,10µM,–,–,?,–
C(=C\c1ccccc1)/CN1CCN(C(c2ccccc2)c2nnnn2C2CCCC2)CC1 (configuration not stated),18.4µM,23.1µM,–,·,?,–
SMILES,TDP1 cell CPT,DT40 TDP1 no CPT,IL1B secr inh,ASM inhibitor,TGFb SMAD3 inh,HepG2 tox
Cc1cc(-c2nc3ncccc3o2)ccc1NC(=O)COc1ccc(C(C)(C)C)cc1,18.4µM,16.4µM,·,·,–,–
Cc1cc(C)nc(NC(=NCc2ccc3c(c2)OCO3)NC(=O)Nc2ccccc2)n1,5.17µM,4.61µM,–,–,–,–
Cc1cc(C)c2cccc(NC(=S)NC(=O)c3ccccc3)c2n1,16µM,13µM,–,–,–,–
Cc1nc(NC(=O)c2ccccc2)sc1C1(C)CC(c2c(Cl)cccc2Cl)=NO1 (configuration not stated),23µM,?,–,–,?,–
COc1ccc(CN2C(=NC(=O)C3CCCCC3)SC3CS(=O)(=O)CC32)cc1 (configuration not stated),–,–,–,–,–,–
Cc1ccc(Cl)cc1N1CCN(C(=O)c2ccc(C)c(-n3c(C)nc4cccnc43)c2)CC1,7.3µM,5.2µM,·,·,?,–
